In PubChem BioAssay (EPA / NIEHS):
Results filed as inconclusive are left out. Calls of active or inactive are those of the source. Rule for the calls: active = hit-call score of the fitted dose curve at least 0.9, where 1 is the maximum; inconclusive = response in the unintended direction; inactive = score below 0.9.

The compounds below were run against human Epidermal Growth Factor Receptor (EGFR), EGFR (gene 1956) (UniProt P00533) (assay: NVS_ENZ_hEGFR: NovaScreen (NVS) Enzymatic Assay for human Epidermal Growth Factor Receptor (EGFR) (AID 2283151)).
human Epidermal Growth Factor Receptor (EGFR), EGFR (gene 1956), sequence (P00533 whole entry, looked up): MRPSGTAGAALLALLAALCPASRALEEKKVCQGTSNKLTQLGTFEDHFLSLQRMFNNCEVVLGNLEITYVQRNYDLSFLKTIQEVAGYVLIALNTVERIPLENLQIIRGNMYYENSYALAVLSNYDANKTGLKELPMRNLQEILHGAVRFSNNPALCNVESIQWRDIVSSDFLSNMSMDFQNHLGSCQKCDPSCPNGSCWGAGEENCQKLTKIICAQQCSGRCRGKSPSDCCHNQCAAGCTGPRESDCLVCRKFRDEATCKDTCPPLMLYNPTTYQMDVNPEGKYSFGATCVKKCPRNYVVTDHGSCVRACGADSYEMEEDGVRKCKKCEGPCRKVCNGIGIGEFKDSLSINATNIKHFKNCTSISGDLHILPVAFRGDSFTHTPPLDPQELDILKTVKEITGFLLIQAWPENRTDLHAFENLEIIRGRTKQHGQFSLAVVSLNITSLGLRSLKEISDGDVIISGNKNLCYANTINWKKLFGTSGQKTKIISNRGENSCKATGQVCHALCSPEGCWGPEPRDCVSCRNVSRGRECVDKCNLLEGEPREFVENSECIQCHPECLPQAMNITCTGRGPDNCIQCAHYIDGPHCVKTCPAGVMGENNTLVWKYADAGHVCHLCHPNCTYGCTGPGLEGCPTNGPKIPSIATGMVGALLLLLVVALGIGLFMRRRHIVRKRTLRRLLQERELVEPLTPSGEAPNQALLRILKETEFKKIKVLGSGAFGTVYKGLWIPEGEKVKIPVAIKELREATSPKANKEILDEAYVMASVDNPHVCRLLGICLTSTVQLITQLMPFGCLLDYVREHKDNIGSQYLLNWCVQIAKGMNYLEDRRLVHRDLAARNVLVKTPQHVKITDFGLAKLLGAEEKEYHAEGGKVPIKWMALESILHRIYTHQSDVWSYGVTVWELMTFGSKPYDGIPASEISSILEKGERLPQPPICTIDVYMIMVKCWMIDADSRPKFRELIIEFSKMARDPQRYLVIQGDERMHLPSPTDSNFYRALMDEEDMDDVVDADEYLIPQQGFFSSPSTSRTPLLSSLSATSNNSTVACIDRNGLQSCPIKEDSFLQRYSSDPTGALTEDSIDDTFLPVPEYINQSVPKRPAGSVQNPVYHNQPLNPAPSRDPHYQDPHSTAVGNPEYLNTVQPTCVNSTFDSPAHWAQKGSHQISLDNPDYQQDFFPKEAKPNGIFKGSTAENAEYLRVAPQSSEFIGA
Summary of the method: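 Cell-free kinase assay, fluorescence plus electrophoretic mobility shift separating substrate and product, read 1 hour after dosing; loss of signal vs DMSO. Duplicate screen at 25 uM, then concentration-response to 50 uM.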

Compound	outcome
O=C(O)C(F)(F)C(F)(F)C(F)(F)C(F)(F)C(F)(F)F	inactive
CC1=C2C[C@H]3[C@@H](CC=C4C[C@@H](O)CC[C@@]43C)[C@@H]2CC[C@]12O[C@@H]1C[C@H](C)CN[C@H]1[C@H]2C	inactive
O=C(O)C(F)(F)C(F)(F)C(F)(F)C(F)(F)C(F)(F)C(F)(F)C(F)(F)C(F)(F)F	inactive

What follows are compounds tested against human Dual Specificity Protein Phosphatase 3 (DUSP3), DUSP3 (gene 1845) (UniProt P51452) (assay: NVS_ENZ_hDUSP3: NovaScreen (NVS) Enzymatic Assay for human Dual Specificity Protein Phosphatase 3 (DUSP3) (AID 2283152);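 note: phosphatase activity of recombinant human DUSP3 on a fluorogenic substrate without cells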).
human Dual Specificity Protein Phosphatase 3 (DUSP3), DUSP3 (gene 1845), sequence (P51452 whole entry, looked up): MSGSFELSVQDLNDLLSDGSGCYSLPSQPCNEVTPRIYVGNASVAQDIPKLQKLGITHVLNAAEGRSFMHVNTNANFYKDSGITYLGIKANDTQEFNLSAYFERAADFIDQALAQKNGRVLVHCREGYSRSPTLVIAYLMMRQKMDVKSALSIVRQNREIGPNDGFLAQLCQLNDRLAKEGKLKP
Summary of the method: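 Cell-free assay with recombinant human DUSP3 and fluorogenic substrate, read by fluorescence intensity. Primary screen ran duplicate at 25 uM; actives followed up in concentration series; loss of signal versus DMSO scored.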

Compound	AC50	outcome
ClC1=C(Cl)[C@]2(Cl)[C@@H]3[C@@H]4C[C@@H]([C@H]5O[C@@H]45)[C@@H]3[C@@]1(Cl)C2(Cl)Cl	46.6 µM (active)	
CCCCCCCCCC[N+](C)(C)CCCCCCCCCC	26.3 µM (active)	
CCCCCCCCCc1ccc(O)cc1	13.2 µM (active)	
O=C(O)C(F)(F)C(F)(F)C(F)(F)C(F)(F)C(F)(F)C(F)(F)C(F)(F)C(F)(F)C(F)(F)F	13 µM (active)	
CCCCCCCCOC(=O)c1ccccc1C(=O)OCCCCCCCC		inactive

What follows are compounds tested against human Esterase Plasma (ES), BCHE (gene 590) (UniProt P06276) (assay: NVS_ENZ_hES: NovaScreen (NVS) Enzymatic Assay for human Esterase Plasma (ES) (AID 2283157)).
human Esterase Plasma (ES), BCHE (gene 590), sequence (P06276 whole entry, looked up): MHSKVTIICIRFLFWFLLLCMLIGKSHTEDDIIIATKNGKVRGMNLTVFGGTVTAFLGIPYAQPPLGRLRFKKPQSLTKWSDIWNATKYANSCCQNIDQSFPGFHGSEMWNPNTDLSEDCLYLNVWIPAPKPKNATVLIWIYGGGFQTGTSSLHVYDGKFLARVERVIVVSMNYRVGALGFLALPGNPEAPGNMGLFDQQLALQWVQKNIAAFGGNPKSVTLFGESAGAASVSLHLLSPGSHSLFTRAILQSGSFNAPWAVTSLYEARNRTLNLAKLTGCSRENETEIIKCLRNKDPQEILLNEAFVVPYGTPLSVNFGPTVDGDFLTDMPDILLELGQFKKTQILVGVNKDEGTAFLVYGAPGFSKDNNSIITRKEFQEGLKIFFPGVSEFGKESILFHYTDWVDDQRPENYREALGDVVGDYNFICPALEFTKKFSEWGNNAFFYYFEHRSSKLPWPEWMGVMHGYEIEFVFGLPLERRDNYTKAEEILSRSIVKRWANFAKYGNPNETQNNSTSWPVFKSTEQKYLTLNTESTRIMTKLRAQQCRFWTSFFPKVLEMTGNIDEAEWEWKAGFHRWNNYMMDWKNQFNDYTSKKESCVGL
Summary of the method: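 Chemicals were added to plasma-extracted human enzyme in a cell-free format, and activity was read colorimetrically after 0.25 hour. Activity loss was referenced to DMSO; concentration-response top dose was 50 uM.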

Compound	outcome	AC50
CCCN(CCC)N=O	inactive	
CC1=C2C[C@H]3[C@@H](CC=C4C[C@@H](O)CC[C@@]43C)[C@@H]2CC[C@]12O[C@@H]1C[C@H](C)CN[C@H]1[C@H]2C		12.5 µM (active)
O=C(N[C@H]1CN2CCC1CC2)c1cc2ccoc2cn1	inactive	
CCCCCCCCCC[N+](C)(C)CCCCCCCCCC		25 µM (active)
Cc1ccccc1CO[C@@H]1C[C@@]2(C(C)C)CC[C@]1(C)O2		9.07 µM (active)

These compounds were tested against human Ephrin type-A Receptor 1 (EphA1), EPHA1 (gene 2041) (UniProt P21709) (assay: NVS_ENZ_hEphA1: NovaScreen (NVS) Enzymatic Assay for human Ephrin type-A Receptor 1 (EphA1) (AID 2283158);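 note: activity is signal loss versus DMSO meaning EphA1 kinase inhibition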).
human Ephrin type-A Receptor 1 (EphA1), EPHA1 (gene 2041), sequence (P21709 whole entry, looked up): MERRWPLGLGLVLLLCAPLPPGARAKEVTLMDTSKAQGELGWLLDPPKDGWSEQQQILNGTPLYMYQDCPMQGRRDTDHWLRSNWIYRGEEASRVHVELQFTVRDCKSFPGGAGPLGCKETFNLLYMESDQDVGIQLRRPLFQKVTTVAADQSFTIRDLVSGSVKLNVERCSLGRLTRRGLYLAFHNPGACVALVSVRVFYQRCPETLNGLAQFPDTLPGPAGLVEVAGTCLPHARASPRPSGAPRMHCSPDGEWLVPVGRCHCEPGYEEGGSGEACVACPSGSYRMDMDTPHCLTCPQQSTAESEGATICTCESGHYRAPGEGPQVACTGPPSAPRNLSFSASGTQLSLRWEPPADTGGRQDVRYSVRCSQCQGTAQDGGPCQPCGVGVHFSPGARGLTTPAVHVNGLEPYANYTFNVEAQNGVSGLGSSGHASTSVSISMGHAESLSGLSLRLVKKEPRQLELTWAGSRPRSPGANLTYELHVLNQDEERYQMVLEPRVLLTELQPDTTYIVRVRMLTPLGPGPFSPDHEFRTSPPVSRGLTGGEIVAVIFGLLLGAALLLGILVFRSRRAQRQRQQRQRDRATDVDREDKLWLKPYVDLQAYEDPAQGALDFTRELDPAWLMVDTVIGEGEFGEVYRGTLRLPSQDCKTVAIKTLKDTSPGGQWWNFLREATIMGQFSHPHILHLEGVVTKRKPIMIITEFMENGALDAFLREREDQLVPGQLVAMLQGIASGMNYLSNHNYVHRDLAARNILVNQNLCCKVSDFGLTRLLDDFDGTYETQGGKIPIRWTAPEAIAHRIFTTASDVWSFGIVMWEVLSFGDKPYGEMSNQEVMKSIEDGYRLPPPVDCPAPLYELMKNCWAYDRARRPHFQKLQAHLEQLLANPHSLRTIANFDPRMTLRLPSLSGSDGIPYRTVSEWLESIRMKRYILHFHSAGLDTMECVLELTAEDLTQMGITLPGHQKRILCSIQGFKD
Summary of the method: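 Cell-free enzymatic assay with recombinant EphA1 and fluorescent substrate; product separated by electrophoretic mobility shift, fluorescence intensity read 1 hour after dosing. Loss of signal versus DMSO baseline; primary duplicate screen at 25 uM, actives followed to 50 uM top concentration.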

Compound	outcome	AC50
O=C(NC(=O)c1c(F)cccc1F)Nc1cc(Cl)c(OC(F)(F)C(F)F)c(Cl)c1	inactive	
CC1=C2C[C@H]3[C@@H](CC=C4C[C@@H](O)CC[C@@]43C)[C@@H]2CC[C@]12O[C@@H]1C[C@H](C)CN[C@H]1[C@H]2C	inactive	
Cc1cccc([N+](=O)[O-])c1	inactive	
O=C(O)C(F)(F)C(F)(F)C(F)(F)C(F)(F)C(F)(F)C(F)(F)C(F)(F)C(F)(F)F	inactive	
CCCCCCCCCC[N+](C)(C)CCCCCCCCCC		19.7 µM (active)
CCCCCCCCCc1ccc(O)cc1	inactive	

Each compound was assayed against human Fibroblast Growth Factor Receptor 1 (FGFR1), FGFR1 (gene 2260) (UniProt P11362) (assay: NVS_ENZ_hFGFR1: NovaScreen (NVS) Enzymatic Assay for human Fibroblast Growth Factor Receptor 1 (FGFR1) (AID 2283159);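 for AC50: hits lower the signal so potencies describe inhibitors of the kinase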).
human Fibroblast Growth Factor Receptor 1 (FGFR1), FGFR1 (gene 2260), sequence (P11362 whole entry, looked up): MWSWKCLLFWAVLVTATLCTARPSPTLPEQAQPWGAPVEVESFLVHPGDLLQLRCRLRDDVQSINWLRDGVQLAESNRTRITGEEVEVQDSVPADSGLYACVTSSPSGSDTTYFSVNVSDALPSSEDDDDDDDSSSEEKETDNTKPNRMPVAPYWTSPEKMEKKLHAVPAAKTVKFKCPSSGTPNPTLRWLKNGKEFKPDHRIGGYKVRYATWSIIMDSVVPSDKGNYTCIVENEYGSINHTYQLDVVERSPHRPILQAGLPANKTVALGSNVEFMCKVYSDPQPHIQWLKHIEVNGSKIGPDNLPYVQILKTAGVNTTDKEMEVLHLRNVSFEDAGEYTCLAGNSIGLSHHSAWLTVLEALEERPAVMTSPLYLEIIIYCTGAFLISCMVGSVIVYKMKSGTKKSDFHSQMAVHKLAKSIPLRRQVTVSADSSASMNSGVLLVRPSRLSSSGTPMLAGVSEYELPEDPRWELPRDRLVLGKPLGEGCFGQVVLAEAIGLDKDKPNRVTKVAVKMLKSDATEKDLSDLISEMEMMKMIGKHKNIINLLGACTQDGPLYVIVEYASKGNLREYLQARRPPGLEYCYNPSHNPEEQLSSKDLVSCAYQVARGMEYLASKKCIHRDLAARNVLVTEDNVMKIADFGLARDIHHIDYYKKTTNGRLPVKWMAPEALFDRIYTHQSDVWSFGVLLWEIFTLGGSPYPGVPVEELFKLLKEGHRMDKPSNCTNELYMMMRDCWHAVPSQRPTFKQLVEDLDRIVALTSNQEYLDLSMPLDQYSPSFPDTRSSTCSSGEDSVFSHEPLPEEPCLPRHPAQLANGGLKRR
Summary of the method: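 Cell-free recombinant kinase with fluorescent substrate, product separated by electrophoretic mobility shift; read 1 hour after dosing, loss of signal relative to DMSO. Initial screen in duplicate at 25 uM, actives followed in concentration series.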

Compound	outcome	AC50
ClC(Cl)=C(c1ccc(Cl)cc1)c1ccc(Cl)cc1	inactive	
CC1=C2C[C@H]3[C@@H](CC=C4C[C@@H](O)CC[C@@]43C)[C@@H]2CC[C@]12O[C@@H]1C[C@H](C)CN[C@H]1[C@H]2C		21.1 µM (active)
Cc1cccc([N+](=O)[O-])c1	inactive	
O=C(O)C(F)(F)C(F)(F)C(F)(F)C(F)(F)C(F)(F)C(F)(F)C(F)(F)C(F)(F)F	inactive	
C=CC(=O)NCNC(=O)C=C	inactive	
O=C(N[C@H]1CN2CCC1CC2)c1cc2ccoc2cn1	inactive	
CCCCCCOC(=O)c1ccccc1C(=O)OCCCCCC	inactive	
Cc1ccccc1CO[C@@H]1C[C@@]2(C(C)C)CC[C@]1(C)O2	inactive	
O=S(=O)(O)C(F)(F)C(F)(F)C(F)(F)C(F)(F)F	inactive	
CC(c1ccc(O)cc1)(c1ccc(O)cc1)c1ccc(O)cc1		25 µM (active)

The compounds below were run against human FYN Proto-Oncogene, Src family Tyrosine Kinase (Fyn), FYN (gene 2534) (UniProt P06241) (assay: NVS_ENZ_hFyn: NovaScreen (NVS) Enzymatic Assay for human FYN Proto-Oncogene, Src family Tyrosine Kinase (Fyn) (AID 2283161)).
human FYN Proto-Oncogene, Src family Tyrosine Kinase (Fyn), FYN (gene 2534), sequence (P06241 whole entry, looked up): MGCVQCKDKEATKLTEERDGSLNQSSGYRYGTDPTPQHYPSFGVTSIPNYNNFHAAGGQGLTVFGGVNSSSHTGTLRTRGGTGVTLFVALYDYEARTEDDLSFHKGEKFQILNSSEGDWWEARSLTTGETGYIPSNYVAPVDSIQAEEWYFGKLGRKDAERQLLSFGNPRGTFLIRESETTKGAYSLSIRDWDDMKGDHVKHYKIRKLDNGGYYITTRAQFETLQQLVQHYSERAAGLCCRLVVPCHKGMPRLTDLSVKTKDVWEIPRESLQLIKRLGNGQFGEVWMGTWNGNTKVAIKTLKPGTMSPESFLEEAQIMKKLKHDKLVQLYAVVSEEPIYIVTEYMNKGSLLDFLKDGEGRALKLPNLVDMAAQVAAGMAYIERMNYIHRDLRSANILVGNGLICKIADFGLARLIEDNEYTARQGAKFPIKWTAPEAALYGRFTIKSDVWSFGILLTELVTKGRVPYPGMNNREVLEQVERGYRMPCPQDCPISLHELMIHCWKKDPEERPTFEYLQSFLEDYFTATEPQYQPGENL
Summary of the method: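 Recombinant enzyme with fluorescent substrate, product separated by electrophoretic mobility shift; read 1 h after dosing. Duplicate 25 uM single-point screen, actives retested in concentration series; loss of signal vs DMSO.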

Compound	outcome
Oc1ccc(C(c2ccc(O)cc2)(C(F)(F)F)C(F)(F)F)cc1	inactive
CC1=C2C[C@H]3[C@@H](CC=C4C[C@@H](O)CC[C@@]43C)[C@@H]2CC[C@]12O[C@@H]1C[C@H](C)CN[C@H]1[C@H]2C	inactive
O=C(O)C(F)(F)C(F)(F)C(F)(F)C(F)(F)C(F)(F)C(F)(F)C(F)(F)C(F)(F)F	inactive

What follows are compounds tested against Glycogen synthase kinase-3 beta (Homo sapiens) (UniProt P49841) (assay: NVS_ENZ_hGSK3b: NovaScreen (NVS) Enzymatic Assay for human Glycogen Synthase Kinase-3 beta (GSK3b) (AID 2283165)).
Glycogen synthase kinase-3 beta (Homo sapiens), sequence (P49841 whole entry, looked up): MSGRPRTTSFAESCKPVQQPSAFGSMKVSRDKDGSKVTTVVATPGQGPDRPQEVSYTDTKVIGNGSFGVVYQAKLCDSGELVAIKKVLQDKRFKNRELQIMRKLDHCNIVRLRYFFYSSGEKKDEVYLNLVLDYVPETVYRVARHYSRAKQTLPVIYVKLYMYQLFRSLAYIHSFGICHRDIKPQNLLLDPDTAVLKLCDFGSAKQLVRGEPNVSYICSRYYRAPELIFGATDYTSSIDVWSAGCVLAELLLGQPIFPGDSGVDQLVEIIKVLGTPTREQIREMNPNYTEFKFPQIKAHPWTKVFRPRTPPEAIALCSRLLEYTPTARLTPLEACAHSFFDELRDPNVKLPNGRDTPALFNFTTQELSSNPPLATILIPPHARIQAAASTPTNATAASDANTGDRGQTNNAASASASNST
Summary of the method: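 Recombinant enzyme with specific fluorescent substrate, 1 h, product separated by electrophoretic mobility shift. Primary duplicate screen at 25 uM; actives (e.g. 30% inhibition) followed in singleton concentration-response to 50 uM. Signal loss fitted versus DMSO.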

Compound	outcome
CCCN(CCC)N=O	inactive
CC1=C2C[C@H]3[C@@H](CC=C4C[C@@H](O)CC[C@@]43C)[C@@H]2CC[C@]12O[C@@H]1C[C@H](C)CN[C@H]1[C@H]2C	inactive
O=C(O)C(F)(F)C(F)(F)C(F)(F)C(F)(F)C(F)(F)C(F)(F)C(F)(F)C(F)(F)F	inactive
